Out of some 320,000 compounds screened, about 1,300 (0.41%) were called active. Not shown: some 3% with an inconclusive outcome. How the calls were made is not given here. The list is a sample of the results. Entries with a potency or affinity are not part of this list.
Experiment: growth inhibition of non-replicating M. tuberculosis (AID 488890);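 further: plate controls were DMSO cells for no effect and high antibiotic wells for full effect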
Conditions: Mycobacterium tuberculosis non-replicating, at 25 µM, stronger effect = higher value

Structure (SMILES) | inhibition [%]
C/C(=N\NC(=O)CNc1cccc(Cl)c1C)C1CC1 | 2.17
CC(=O)Nc1ccc(C(=O)N2CCN(S(=O)(=O)c3ccc4c(c3)OCCCO4)CC2)cc1 | -1.17
Cc1sc(NC(=O)C2=COCCO2)nc1-c1ccc(Cl)cc1 | 3.57
c1ccc(CN2CCN(c3cnc4ccccc4n3)CC2)cc1 | 3.95
COc1cc(OC)cc(C(=O)NC(=S)NNC(=O)[C@H]2C[C@@H]2c2ccccc2)c1 | 78.5
COc1cc(C(=O)NC(=S)NNC(=O)[C@H]2C[C@@H]2c2ccccc2)cc(OC)c1OC | 62.4
CC(=O)NCCc1nc2cc(NS(=O)(=O)c3ccc(Cl)cc3)ccc2n1C | -19.6
COCCCN(CC(=O)Nc1ccc(F)cc1)S(=O)(=O)c1cccs1 | 5.35
NNC(=O)/C(=C/c1cccs1)NC(=O)c1ccccc1Cl | 1.61
Nc1ccc(C(=O)Nc2ccc(OC(F)(F)C(F)F)c(NC(=O)c3ccc(N)cc3)c2)cc1 | 20.7
CCN(CC)S(=O)(=O)c1ccc(NS(=O)(=O)c2ccc(OC)c([N+](=O)[O-])c2)cc1 | -6.27
CCn1cc(C(=O)NN)c(=O)c2cc(F)c(N3CCN(C)CC3)cc21 | -3.82
CCCCCCCCC(=O)N1CCN(c2cc3c(cc2F)c(=O)c(C(=O)O)cn3CC)CC1 | 62.8
CCOC(=O)c1cn(CC)c2cc(N3CCN(C)CC3)c(F)cc2c1=O | -0.72
CCCCCCCCCC(=O)N1CCN(c2cc3c(cc2F)c(=O)c(C(=O)O)cn3CC)CC1 | 6.5
CCCCCCCC(=O)N1CCN(c2cc3c(cc2F)c(=O)c(C(=O)O)cn3CC)CC1 | 72.9
O=C(O)c1cn(C2CC2)c2cc(N3CCN(S(=O)(=O)c4ccc5c(c4)OCCO5)CC3)c(F)cc2c1=O | 79.5
CCc1ccc(/C=N/NC(=O)Cc2ccc(OC)c(OC)c2)s1 | 9.54
COC(=O)C1=C2SC(C)C(=O)N2C(N)=C(C#N)C1c1ccc(OC)c(OC)c1 (stereo not given) | 5.18
CC(=O)c1ccc(NC(=O)CCC(=O)OCC(F)(F)C(F)F)cc1 | -4.72
CC(=O)Nc1ccccc1OCc1cnc(Cl)s1 | 21
Cc1cc(S(=O)(=O)Nc2cc(C)c(O)c(C)c2)c(C)s1 | 13
COc1ccc(-c2cc(NCc3ccccn3)n3ncnc3n2)cc1 | 55.9
COc1ccc(-c2cc(NCCc3ccncc3)n3ncnc3n2)cc1 | 24.4
C[C@H](CO)N1C[C@H](C)[C@@H](CN(C)S(=O)(=O)c2ccccc2)Oc2ccc(NC(=O)C3CC3)cc2C1=O | 6.81
Cc1cc(Br)ccc1SCC(=O)OCC(=O)NC1CCCC1 | 35.6
CC(=O)Nc1ccc(C(=O)NNC(=O)c2cc([N+](=O)[O-])cc([N+](=O)[O-])c2)cc1 | 16.3
Cc1csc(NC(=O)c2ccc(C(=O)Nc3nc(C)cs3)cc2)n1 | -7.26

Structure (SMILES) | inhibition [%]
COc1ccc(NC(=O)c2cc([N+](=O)[O-])ccc2N2CCCC2)cc1 | -2.99
O=C(Nc1ccc([N+](=O)[O-])cc1)c1cncc(Br)c1 | 13.8
COc1ccc(NC(=O)c2cc([N+](=O)[O-])ccc2N2CCCCC2)cc1 | -7.4
O=C(Nc1ccc(N2CCCCC2)cc1)c1cc([N+](=O)[O-])cc([N+](=O)[O-])c1 | 14.1
Cc1csc(NC(=O)c2ccc(C)c([N+](=O)[O-])c2)n1 | 5.36
O=C(Nc1ccc(NC(=O)c2cccc([N+](=O)[O-])c2)cc1)c1cccc([N+](=O)[O-])c1 | -7.47
CC1=C(C(=O)c2ccccc2)C(c2ccc(N3CCOCC3)cc2)NC(=O)N1 (stereo not given) | 13.5
COc1ccc(OC)c(S(=O)(=O)N2CCCC(C(=O)N3CCOCC3)C2)c1 (stereo not given) | -3.68
CN1CCN(C(=S)NC(=O)/C=C/c2ccccc2Cl)CC1 | -10.3
Cc1nc(C(=O)NCC(=O)c2ccc(Cl)cc2)c(C(F)(F)F)o1 | 75
O=C(CCNC(=O)Cn1ccc2ccccc2c1=O)NCc1ccc(F)cc1Cl | -3.09
NC(=O)CCC(NS(=O)(=O)c1ccc(Cl)cc1)C(=O)NCc1ccc(Cl)cc1 (stereo not given) | 0.33
Cc1cccc(-n2c(-c3ccc(Br)o3)n[nH]c2=S)c1 | -15
COc1cc(CNCc2ccccc2)cc(Cl)c1OC | -13.6
COc1cc(CNC2CCCC2)cc(Cl)c1OCc1ccccc1F | 78.7
OCCNCc1ccc(OCc2ccc(Cl)cc2Cl)cc1 | 61.3
CCOc1cccc(CNCCO)c1OCc1ccc(Cl)cc1Cl | 42.6
CCCCNCc1cc(Br)c(OCC(=O)NCc2ccccc2)c(OC)c1 | 68.2
COc1cc(CNC2CCCCCCC2)cc(Cl)c1OC | 9.81
COc1cc(CNC2CCCC2)cc(Br)c1OCC(=O)Nc1ccccc1C | 45.5
CCOc1cc(CNCCc2ccc(S(N)(=O)=O)cc2)cc(Cl)c1OCc1ccccc1 | 73
COc1ccc(-c2n[nH]c(=S)n2-c2ccc(C)cc2C)cc1 | -17.9
Cc1ccc(S(=O)(=O)CCc2nnc(N)s2)cc1C | 4.5
Cc1oc(-c2ccccc2F)nc1CSCC(=O)NC1CC1 | -0.31
Cc1c(CC(=O)O)c(=O)oc2c(C)c(OCc3ccccc3)ccc12 | -3.08
CCN(CC(=O)Nc1cccc(C(C)=O)c1)S(=O)(=O)c1ccccc1 | -4.85
O=C(c1cccnc1)N1CCN(S(=O)(=O)c2ccc3ccccc3c2)CC1 | 9.44
